# Reference: PubChem BioAssay (NCATS)
# Inconclusive results are not listed. Activity calls are given as the source filed them. Unless noted, calls follow the shape of the dose curve; as a rule, active = well fitted curve in the direction sought with a large enough effect; inconclusive = small, poorly fitted or top-dose-only effect, or another doubt; inactive = no such curve, though single readings can be large; an effect the other way counts as inactive or inconclusive.
# Key:
# [1] = molecular target: Calcium and integrin-binding protein 1 (Homo sapiens) (UniProt Q99828); test: Primary qHTS for Identification of Calcium Integrin Binding Protein 1 (CIB1) Competitor (AID 1508620);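 also: GST tagged CIB1 binding a fluorescein labelled alphaIIb integrin peptide tracer; top concentration of the series differs between compounds; % is scaled to controls: 0 for no effect and ±100 for the full control effect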
# Chain of Calcium and integrin-binding protein 1 (Homo sapiens) (Q99828 whole entry, looked up): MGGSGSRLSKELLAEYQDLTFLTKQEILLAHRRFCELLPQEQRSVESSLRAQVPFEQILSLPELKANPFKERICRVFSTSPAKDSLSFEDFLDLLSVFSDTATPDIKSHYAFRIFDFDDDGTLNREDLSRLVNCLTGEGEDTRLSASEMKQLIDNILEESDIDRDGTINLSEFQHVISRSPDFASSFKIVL
# Outline: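 CIB1-GST (1 uM final) and compound incubated 15 min at room temperature before adding FITC-alphaIIb peptide tracer (100 nM final). Competition for binding read by fluorescence polarization (ex 480, em 540) after another 15 min at room temperature.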
# [2] = molecular target: Cytochrome P450 2D6 (Homo sapiens) (UniProt P10635); test: Cytochrome P450 family 2 subfamily D member 6 (CYP2D6) small molecule antagonists: luciferase biochemical (cell-free) qHTS assay (AID 1645840; active = well fitted curve in the direction sought with a large enough effect in the repeat runs; an effect the other way counts as inactive or inconclusive; also: nearly all actives have a fitted effect of over 55% in size; also: potency is read from the fitted curve at half-maximal effect; as to activity change, negative = inhibition: % is scaled to controls: 0 for no effect and ±100 for the full control effect)
# Chain of Cytochrome P450 2D6 (Homo sapiens) (P10635 whole entry, looked up): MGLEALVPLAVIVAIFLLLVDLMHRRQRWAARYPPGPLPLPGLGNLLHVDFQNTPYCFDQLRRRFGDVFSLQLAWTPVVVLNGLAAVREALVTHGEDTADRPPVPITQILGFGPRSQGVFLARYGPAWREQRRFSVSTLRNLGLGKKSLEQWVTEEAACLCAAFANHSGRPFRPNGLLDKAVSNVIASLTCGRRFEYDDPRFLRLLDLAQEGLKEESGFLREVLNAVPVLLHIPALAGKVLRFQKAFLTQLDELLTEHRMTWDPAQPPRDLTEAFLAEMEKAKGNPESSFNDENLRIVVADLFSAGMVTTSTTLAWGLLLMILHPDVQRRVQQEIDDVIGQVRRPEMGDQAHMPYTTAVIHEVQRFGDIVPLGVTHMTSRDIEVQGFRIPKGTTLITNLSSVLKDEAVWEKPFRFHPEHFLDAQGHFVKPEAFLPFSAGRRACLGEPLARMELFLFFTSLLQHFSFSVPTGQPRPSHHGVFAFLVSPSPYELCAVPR
# Outline: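 P450-Glo luminescent screen: recombinant CYP2D6 enzyme–proluciferin substrate mix preincubated with compound 10 min at room temperature, then NADPH regeneration added for 1 h at room temperature. Detection reagent added for 20 min; luciferin light read as relative luminescence units.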
# [3] = molecular target: Cytochrome P450 3A4 (Homo sapiens) (UniProt P08684); test: Cytochrome P450 family 3 subfamily A member 4 (CYP3A4) small molecule antagonists: luciferase qHTS assay (AID 1645841; active = well fitted curve in the direction sought with a large enough effect in the repeat runs; an effect the other way counts as inactive or inconclusive; also: nearly all actives have a fitted effect of over 45% in size; also: potency is read from the fitted curve at half-maximal effect)
# Chain of Cytochrome P450 3A4 (Homo sapiens) (P08684 whole entry, looked up): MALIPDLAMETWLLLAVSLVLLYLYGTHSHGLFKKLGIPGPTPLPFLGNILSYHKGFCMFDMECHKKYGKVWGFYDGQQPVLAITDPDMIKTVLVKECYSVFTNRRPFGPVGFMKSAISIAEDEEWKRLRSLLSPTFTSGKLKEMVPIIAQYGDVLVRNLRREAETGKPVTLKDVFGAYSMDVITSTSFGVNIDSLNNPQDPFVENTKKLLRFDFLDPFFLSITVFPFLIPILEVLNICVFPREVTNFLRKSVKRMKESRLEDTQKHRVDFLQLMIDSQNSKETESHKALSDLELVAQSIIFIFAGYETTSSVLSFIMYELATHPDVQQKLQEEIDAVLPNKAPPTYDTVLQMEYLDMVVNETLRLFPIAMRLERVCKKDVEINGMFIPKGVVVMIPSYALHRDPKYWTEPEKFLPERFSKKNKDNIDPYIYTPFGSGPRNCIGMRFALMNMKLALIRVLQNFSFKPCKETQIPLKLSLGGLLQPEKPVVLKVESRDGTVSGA
# Outline: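 Luminescent CYP3A4 activity readout: compounds plus enzyme-substrate mix 10 min at room temperature, reaction started with NADPH regenerating system for 1 h, stopped with detection reagent, read after 20 min. Ketoconazole served as control.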
# [4] = molecular target: Cytochrome P450 2C9 (Homo sapiens) (UniProt P11712); test: Cytochrome P450 family 2 subfamily C member 9 (CYP2C9) small molecule antagonists: luciferase biochemical (cell-free) qHTS assay (AID 1645842; active = well fitted curve in the direction sought with a large enough effect in the repeat runs; an effect the other way counts as inactive or inconclusive; also: nearly all actives have a fitted effect of over 55% in size; also: potency is read from the fitted curve at half-maximal effect; as to activity change, negative = inhibition: % is scaled to controls: 0 for no effect and ±100 for the full control effect)
# Chain of Cytochrome P450 2C9 (Homo sapiens) (P11712 whole entry, looked up): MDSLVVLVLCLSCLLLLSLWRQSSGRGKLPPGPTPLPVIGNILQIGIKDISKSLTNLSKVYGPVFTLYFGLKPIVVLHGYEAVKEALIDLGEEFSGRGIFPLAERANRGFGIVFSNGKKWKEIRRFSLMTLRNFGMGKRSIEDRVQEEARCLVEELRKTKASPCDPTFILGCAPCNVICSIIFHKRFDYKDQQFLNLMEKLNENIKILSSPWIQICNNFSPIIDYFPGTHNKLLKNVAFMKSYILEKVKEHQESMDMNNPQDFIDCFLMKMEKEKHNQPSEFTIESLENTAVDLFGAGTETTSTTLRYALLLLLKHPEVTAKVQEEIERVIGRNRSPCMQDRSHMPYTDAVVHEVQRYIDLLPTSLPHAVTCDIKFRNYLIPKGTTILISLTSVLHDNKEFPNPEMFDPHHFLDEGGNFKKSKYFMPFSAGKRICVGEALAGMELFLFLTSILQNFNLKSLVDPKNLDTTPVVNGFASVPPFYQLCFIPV
# Outline: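 Luminescence, after 20 min with luciferin detection reagent, reflected CYP2C9 turnover during a 1 h NADPH-driven reaction at 37C. Enzyme-substrate mix contained 0.4% bovine serum albumin and was preincubated with compound 10 min at room temperature.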
# [5] = Primary qHTS for inhibitors of nuclear receptor binding SET domain protein 2 (NSD2) in an isogenic RCH-ACV NSD2 p.E1099K mutant (9B) (AID 1645876); also: nearly all actives have a fitted effect of over 70% in size; also: potency is read from the fitted curve at half-maximal effect
# [6] = Primary qHTS for inhibitors of nuclear receptor binding SET domain protein 2 (NSD2) in an RCH-ACV wild type WT cells (2C) (AID 1645877); also: nearly all actives have a fitted effect of over 70% in size; also: potency is read from the fitted curve at half-maximal effect
# [7] = molecular target: N-terminal Xaa-Pro-Lys N-methyltransferase 1 (Homo sapiens) (UniProt Q9BV86); test: Confirmatory qHTS for Inhibitors of N-terminal methyltransferase 1 (NTMT1): MTaseGlo Assay (AID 1645874); also: nearly all actives have a fitted effect of over 65% in size; also: potency is read from the fitted curve at half-maximal effect;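 as to activity change, negative = inhibition: luminescence from SAH made as NTMT1 methylates SPKRIA peptide using SAM; 0% = DMSO control and -100% = no-enzyme control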
# Chain of N-terminal Xaa-Pro-Lys N-methyltransferase 1 (Homo sapiens) (Q9BV86 whole entry, looked up): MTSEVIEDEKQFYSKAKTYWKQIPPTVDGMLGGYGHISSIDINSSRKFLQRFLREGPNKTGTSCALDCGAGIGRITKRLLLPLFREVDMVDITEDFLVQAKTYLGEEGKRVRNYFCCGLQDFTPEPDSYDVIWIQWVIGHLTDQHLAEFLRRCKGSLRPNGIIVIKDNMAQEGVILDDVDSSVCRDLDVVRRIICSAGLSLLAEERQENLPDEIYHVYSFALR
# Outline: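 Compounds are incubated with 125 nM NTMT1 and 100 uM SAM for 15 min before the SPKRIA peptide (1 uM) starts a 30 min room-temperature methylation. SAH is measured by coupled luciferase luminescence and curves fitted to a Hill equation.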
# [8] = molecular target: Catechol O-methyltransferase (Homo sapiens) (UniProt P21964); test: Confirmatory Screen for Target Class Profiling of Small Molecule Inhibitors of Methyltransferases (AID 1745852; calls by dose curve; also: potency is read from the fitted curve at half-maximal effect); details: MTase-Glo luminescence, SAH detection, recombinant enzyme; measured here: COMT max response; stronger effect = lower value
# Chain of Catechol O-methyltransferase (Homo sapiens) (P21964 whole entry, looked up): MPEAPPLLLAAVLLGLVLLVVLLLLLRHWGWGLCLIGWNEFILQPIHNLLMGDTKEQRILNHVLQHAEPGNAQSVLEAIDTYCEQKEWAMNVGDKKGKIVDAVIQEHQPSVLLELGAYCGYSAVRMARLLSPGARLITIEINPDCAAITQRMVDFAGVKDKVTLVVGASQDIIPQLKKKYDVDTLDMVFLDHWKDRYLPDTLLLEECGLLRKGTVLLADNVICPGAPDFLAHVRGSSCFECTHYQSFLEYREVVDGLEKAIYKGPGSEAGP
# [9] = molecular target: Guanidinoacetate N-methyltransferase (Homo sapiens) (UniProt Q14353); test: as above; details: activity change, negative = inhibition: at 57.3 µM (top of the series) unless noted
# [10] = molecular target: Nicotinamide N-methyltransferase (Homo sapiens) (UniProt P40261); test: as above; details: MTase-Glo luminescence, SAH detection, recombinant enzyme; measured here: NNMT max response; stronger effect = lower value
# Chain of Nicotinamide N-methyltransferase (Homo sapiens) (P40261 whole entry, looked up): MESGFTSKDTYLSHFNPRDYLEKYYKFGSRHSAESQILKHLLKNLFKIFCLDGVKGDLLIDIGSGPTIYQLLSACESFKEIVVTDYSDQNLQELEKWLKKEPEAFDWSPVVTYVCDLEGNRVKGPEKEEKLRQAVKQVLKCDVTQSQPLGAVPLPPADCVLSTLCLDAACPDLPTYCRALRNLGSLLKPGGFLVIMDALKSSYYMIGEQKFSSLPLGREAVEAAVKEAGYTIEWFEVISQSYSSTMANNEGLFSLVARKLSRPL
# [11] = molecular target: Phenylethanolamine N-methyltransferase (Homo sapiens) (UniProt P11086); test: as above; details: MTase-Glo luminescence, SAH detection, recombinant enzyme; measured here: PNMT max response; stronger effect = lower value
# Chain of Phenylethanolamine N-methyltransferase (Homo sapiens) (P11086 whole entry, looked up): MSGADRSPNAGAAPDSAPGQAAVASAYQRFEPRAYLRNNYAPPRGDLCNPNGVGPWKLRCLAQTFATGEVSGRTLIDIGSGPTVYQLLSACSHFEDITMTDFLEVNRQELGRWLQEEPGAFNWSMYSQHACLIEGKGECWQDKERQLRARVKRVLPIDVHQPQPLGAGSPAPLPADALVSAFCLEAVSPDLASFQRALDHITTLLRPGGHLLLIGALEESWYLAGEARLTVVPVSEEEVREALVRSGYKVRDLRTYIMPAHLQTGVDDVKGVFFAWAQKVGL
smiles,measurement,setting,value
CS(=O)(=O)N1CCC(NC(=O)c2[nH]ncc2NC(=O)c2c(Cl)cccc2Cl)CC1,Potency,[1],inactive
same,Potency,[2],inactive
same,Potency,[3],inactive
same,Potency,[4],21.3 µM (active)
same,Potency,[5],0.525 µM (active)
same,Potency,[6],0.332 µM (active)
O=C(CCc1ccccc1)N1CCC(O)(Cn2cnc3cc(Cl)ccc3c2=O)CC1,Potency,[1],inactive
same,Potency,[2],4.25 µM (active)
same,Potency,[4],10.7 µM (active)
NC(=O)C(CCC(F)(F)F)N(Cc1ccc(-c2ncon2)cc1F)S(=O)(=O)c1ccc(Cl)cc1 (stereo unspecified),Potency,[1],inactive
same,Potency,[2],12 µM (active)
same,Potency,[4],1.51 µM (active)
C[C@H]1Oc2cc(cnc2N)-c2c(nn(C)c2C#N)CN(C)C(=O)c2ccc(F)cc21,Potency,[1],inactive
same,Potency,[2],inactive
same,Potency,[4],6.01 µM (active)
CCC(CC)C(=O)Nc1sc2c(c1C#N)CCC(C(C)(C)CC)C2 (stereo unspecified),Potency,[1],inactive
same,Potency,[2],inactive
same,Potency,[3],9.52 µM (active)
same,Potency,[4],5.35 µM (active)
same,Potency,[5],inactive
same,Potency,[6],inactive
COc1ccc(-c2nc(-c3ccc(-c4cccc(Cl)c4)o3)[nH]c2-c2ccc(OC)cc2)cc1,Potency,[1],inactive
same,Potency,[2],inactive
CC[C@@](C)(Nc1ccnc(-c2c[nH]c3ncccc23)n1)C(=O)NCC(F)(F)F,Potency,[1],inactive
same,Potency,[2],16.9 µM (active)
same,Potency,[4],21.3 µM (active)
CC1CCCCN1S(=O)(=O)c1ccc(N2CCCC2=O)cc1 (stereo unspecified),Potency,[1],inactive
same,Potency,[2],inactive
same,Potency,[3],inactive
same,Potency,[4],15.1 µM (active)
same,Potency,[5],inactive
same,Potency,[6],inactive
CCCN1CCN(c2ccc(C(=O)NC3(C(=O)NCC#N)CCCCC3)cc2)CC1,Potency,[1],inactive
same,Potency,[2],inactive
same,Potency,[4],inactive
same,Potency,[5],inactive
same,Potency,[6],inactive
CN1CCC(Nc2nc(Nc3ccc(Oc4ccccc4)cc3)c3c(=O)[nH]cc(Br)c3n2)CC1,Potency,[1],inactive
same,Potency,[2],5.35 µM (active)
same,Potency,[4],16.9 µM (active)
same,Potency,[5],1.83 µM (active)
same,Potency,[6],0.916 µM (active)
O=[N+]([O-])c1cccc2[nH]c(CNc3nc(N4CCOCC4)nc4c3ncn4-c3ccsc3)nc12,Potency,[1],inactive
same,Potency,[2],inactive
same,Potency,[4],0.952 µM (active)
same,Potency,[5],0.0649 µM (active)
same,Potency,[6],0.0649 µM (active)
C[C@@H](Oc1cc(-n2cnc3ccc(OC4CCN(C)CC4)cc32)sc1C(N)=O)c1ccccc1C(F)(F)F,Potency,[1],inactive
same,Potency,[2],8.49 µM (active)
same,Potency,[4],8.49 µM (active)
same,Potency,[7],12.6 µM (active)
same,Potency,[5],0.0325 µM (active)
same,Potency,[6],0.0258 µM (active)
same,activity,[8],-76.5%
same,Potency,[9],24.1 µM (active)
same,activity,[10],-64.9%
same,activity,[11],-73.6%
CC(C)(C)c1ccc(S(=O)(=O)NCc2ccc(C(=O)Nc3cccnc3)cc2)cc1,Potency,[1],inactive
same,Potency,[2],6.74 µM (active)
same,Potency,[4],12 µM (active)
same,Potency,[5],0.258 µM (active)
same,Potency,[6],0.163 µM (active)
Cc1[nH]c2ccccc2c1C1=C(NCCc2ccc(F)cc2)C(=O)N(C)C1=O,Potency,[1],inactive
same,Potency,[2],4.25 µM (active)
same,Potency,[4],0.379 µM (active)
same,Potency,[5],6.49 µM (active)
same,Potency,[6],8.17 µM (active)
Cc1cccc(S(=O)(=O)N2CCC[C@@H]2CCN2CCC(C)CC2)c1,Potency,[1],inactive
same,Potency,[2],2.39 µM (active)
same,Potency,[4],inactive
same,Potency,[5],inactive
same,Potency,[6],inactive
CCCNc1ccc2ncc(-c3ccc4[nH]ncc4c3)n2n1,Potency,[1],inactive
same,Potency,[2],inactive
same,Potency,[4],inactive
same,Potency,[7],8.91 µM (active)
same,Potency,[5],0.258 µM (active)
same,Potency,[6],0.0916 µM (active)
same,activity,[8],-53.8%
same,Potency,[9],8.57 µM (active)
same,activity,[10],-46%
same,activity,[11],-45.4%
COC(=O)CC1CC(c2ccc(O)cc2)=NO1 (stereo unspecified),Potency,[1],inactive
same,Potency,[2],inactive
same,Potency,[4],inactive
same,Potency,[5],inactive
O=C(Nc1ccc(S(=O)(=O)C(F)(F)F)cc1)C1=CCN(c2ncccc2C(F)(F)F)CC1,Potency,[1],inactive
same,Potency,[2],7.56 µM (active)
same,Potency,[4],3.01 µM (active)
same,Potency,[7],inactive
same,Potency,[5],7.28 µM (active)
same,Potency,[6],10.3 µM (active)
O=C(COc1cccc2c(=O)[nH]ccc12)c1ccccc1,Potency,[1],inactive
same,Potency,[2],inactive
same,Potency,[4],8.49 µM (active)
same,Potency,[5],inactive
Cc1ccc(-c2ccc3ncc4c(c3n2)n(C2CCN(C(=O)[C@H](C)O)CC2)c(=O)n4C)cn1,Potency,[1],inactive
same,Potency,[2],inactive
same,Potency,[4],10.7 µM (active)
same,Potency,[7],39.8 µM (active)
same,Potency,[5],0.0742 µM (active)
same,Potency,[6],0.0742 µM (active)
COc1cc2ncnc(Nc3ccc(F)c(Cl)c3)c2cc1NC(=O)/C=C/CN1CCCCC1,Potency,[1],inactive
same,Potency,[2],0.0477 µM (active)
same,Potency,[4],inactive
same,Potency,[7],35.5 µM (active)
same,Potency,[5],4.17 µM (active)
same,Potency,[6],3.32 µM (active)
same,activity,[8],-45.2%
same,Potency,[9],24.1 µM (active)
same,activity,[10],-36.6%
same,activity,[11],-39.3%
O=C(Nc1ccc(S(=O)(=O)Nc2ccccc2Cl)c(Cl)c1)c1ccccn1,Potency,[1],inactive
same,Potency,[2],inactive
same,Potency,[4],0.674 µM (active)
same,Potency,[5],inactive
